Results from PubChem BioAssay AID504800 (The Scripps Research Institute Molecular Screening Center, 2011).
The other results are listed elsewhere or left out. Unmarked numbers belong to inactive results. Calls of active or inactive are those of the source.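 Rule for the calls: active = mean activation over replicate wells exceeds the adjusted hit threshold taken from the earlier primary screen (cut at about 20% in these data); inactive = the rest.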

The compounds below were run against cAMP-dependent protein kinase type I-alpha regulatory subunit (Bos taurus) (UniProt P00514) (assay: PKAc release from R1A subunit – biochemical, fluorescence polarization, Cy5-IP20, triplicate, confirmation (AID 504800;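 note: 0% = holoenzyme mix with DMSO only and 100% = cGMP-activated control wells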)). Conditions: PKA-R1A holoenzyme dissociation, at 11.4 µM, hits give high values.
cAMP-dependent protein kinase type I-alpha regulatory subunit (Bos taurus), sequence (P00514 whole entry, looked up): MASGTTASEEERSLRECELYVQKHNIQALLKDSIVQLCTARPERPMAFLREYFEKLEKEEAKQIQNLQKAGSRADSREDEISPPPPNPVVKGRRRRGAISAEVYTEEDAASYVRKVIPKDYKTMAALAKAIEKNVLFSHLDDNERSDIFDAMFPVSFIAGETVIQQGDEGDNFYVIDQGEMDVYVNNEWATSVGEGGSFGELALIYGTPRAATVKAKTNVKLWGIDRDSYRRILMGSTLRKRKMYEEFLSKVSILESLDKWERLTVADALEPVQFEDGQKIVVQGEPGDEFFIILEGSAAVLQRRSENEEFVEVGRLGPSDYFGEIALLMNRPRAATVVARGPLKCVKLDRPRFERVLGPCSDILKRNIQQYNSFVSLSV

SMILES	activation
COc1ccc(CNc2nnnn2C)cc1	6.31%
CN(C(=O)CSc1nnc(Nc2ccccc2)s1)C1CCS(=O)(=O)C1 (stereo not given)	1.24%
COc1ccc(NC(=O)c2ccc(C#CC(C)(C)O)cc2)cc1	-0.53%
CCCC(=O)Nc1ncnc2c1ncn2[C@@H]1O[C@@H]2OP(=O)(O)OC[C@H]2[C@H]1OC(=O)CCC	43.8% (active)
CCC(Oc1ccccc1C)C(=O)Nc1ccc(S(=O)(=O)Nc2cc(C)on2)cc1 (stereo not given)	2.1%
COc1ccccc1N1CC(C(=O)Nc2nnc(SCC(=O)NC(C)C)s2)CC1=O (stereo not given)	-1.21%
CCOc1cc(C(=O)Nc2c(C)ccc3nsnc23)cc(OCC)c1OCC	-1.31%
O=C(Nc1ccc2c(c1)[C@@H]1C[C@@H](CC(=O)N3CCCCC3)O[C@@H](CO)[C@@H]1O2)NC1CCCCC1	4.17%
N#Cc1ccccc1CN1C(=O)S/C(=C/c2cccn2-c2cccc(C(=O)O)c2)C1=O	26.8% (active)
Cc1ccc2nc3c(cc(C(=O)NCCc4ccccc4)c(=N)n3CC3CCCO3)c(=O)n2c1 (stereo not given)	4.46%
